Here are results for 153 variants from a collection of fitness landscapes (doi:10.1126/science.1257360).

In all, about 140,000 sequences were measured (“enrichment ratio after two sorts for PhoP signalling”: median about 0, highest 2% from about 11 on). For the sample, the highest values were picked, then their nearest neighbours and some sequences at random.

The chains are these.
B1: PhoQ; a variant is named by its letters at X, in order, P23837 (parent)
chain: MKKLLRLFFPLSLRVRFLLATAAVVLVLSLAYGMVALIGYSVSFDKTTFRLLRGESNLFYTLAKWENNKLHVELPENIDKQSPTMTLIYDENGQLLWAQRDVPWLMKMIQPDWLKSNGFHEIEADVNDTSLLLSGDHSIQQQLQEVREDDDDAEMTHSVAVNVYPATSRMPKLTIVVVDTIPVELKSSYMVWSWFIYVLSANLLLVIPLLWVAAWWSLRPIEALAKEVRELEEHNRELLNPATTRELTSLVRNLNRLLKSERERYDKYRTTLTDLTHSLKTPLXXLQXXLRSLRSEKMSVSDAEPVMLEQISRISQQIGYYLHRASMRGGTLLSRELHPVAPLLDNLTSALNKVYQRKGVNISLDISPEISFVGEQNDFVEVMGNVLDNACKYCLEFVEISARQTDEHLYIVVEDDGPGIPLSKREVIFDRGQRVDTLRPGQGVGLAVAREITEQYEGKIVAGESMLGGARMEVIFGRQHSAPKDE

This assay covers variants of B1. In words: enrichment ratio after two sorts for PhoP signalling (ratio (wild type AVST 3.29)); higher = more functional. To be noted: with PhoP (E. coli).
Take SAMS: the enrichment ratio amounted to 7.54.
As to SALN, the enrichment ratio was determined as 11.9.
In the case of SAMK it was 17.9; in that of SALA, 5.84.
Then SACN, with 9.88; and KALN, with at most 0.25; and SAMG, with 5.01.
As for SALS, the enrichment ratio is 11.5.
Regarding SAPA, the enrichment ratio was at most 0.25.
Then SYEW, with at most 0.25.
Consider PEIY, for which the enrichment ratio was at most 0.25.
Regarding VINR, the enrichment ratio was at most 0.25.
Then ELMR, with at most 0.25; and DFTI, with at most 0.25; and SIMM, with 1.49.
With LCMM, the enrichment ratio turned out to be 26.9.
For the variant TQMM, the enrichment ratio was 57.7.
As to LCWM, the enrichment ratio was at most 0.25.
In the case of SPMM, the enrichment ratio was at most 0.25.
As to SEMM, the enrichment ratio stood at 32.5.
On to KFMM, for which the enrichment ratio was at most 0.25.
Regarding FQMM, the enrichment ratio was determined as 5.91.
In the case of SYMM, the enrichment ratio amounted to 0.307.
Take SAMM: the enrichment ratio amounted to 12.7.
Regarding NQMM, the enrichment ratio is at most 0.25.
Turning to SRMM, the enrichment ratio came to 1.64.
Turning to PFQY, the enrichment ratio is at most 0.25.
On to GAKN, for which the enrichment ratio is at most 0.25.
For the variant FYYW, the enrichment ratio was at most 0.25.
In the case of FFHN it was at most 0.25; in that of SYFV, at most 0.25.
Regarding WNTR, the enrichment ratio is at most 0.25.
As for WKFY, the enrichment ratio is at most 0.25.
Then EDEV, with at most 0.25; and TFAW, with at most 0.25.
In the case of HTHM it was at most 0.25; in that of YRCS, at most 0.25.
As for RLLR, the enrichment ratio was at most 0.25.
YTMM: the enrichment ratio was found to be 11.8.
Regarding SSMM, the enrichment ratio was 19.1.
SQMM: the enrichment ratio came to 3.97.
As for TGMM, the enrichment ratio came out at 16.
For the variant NGMM, the enrichment ratio was at most 0.25.
Then RGMM, with at most 0.25.
For YYMM, the enrichment ratio was at most 0.25.
For STMM, the enrichment ratio was 18.6.
For YAMM, the enrichment ratio was found to be 3.27.
Take KYMM: the enrichment ratio was at most 0.25.
Regarding SWMM, the enrichment ratio is at most 0.25.
APTA: the enrichment ratio was at most 0.25.
On to HDAK, for which the enrichment ratio was at most 0.25.
Take NSKR: the enrichment ratio is at most 0.25.
In the case of FYPF it was at most 0.25; in that of SSWP, at most 0.25; in that of IRWL, at most 0.25.
As to QACS, the enrichment ratio is at most 0.25.
Regarding PGDN, the enrichment ratio was at most 0.25.
Regarding GRMN, the enrichment ratio was at most 0.25.
In the case of NMLY it was at most 0.25; in that of MMMM, at most 0.25.
As to FTMM, the enrichment ratio was 12.1.
FSMM: the enrichment ratio came to 4.33.
Then SHMM, with 2.18; and THMM, with 17.6; and GGMM, with at most 0.25.
For the variant YHMM, the enrichment ratio is at most 0.25.
In the case of NIMM it was 16; in that of QPMM, at most 0.25.
In the case of NHMM it was at most 0.25; in that of MTMM, 59.5.
Take WIMM: the enrichment ratio was at most 0.25.
Consider PMCS, for which the enrichment ratio is at most 0.25.
For REDA, the enrichment ratio was at most 0.25.
For the variant PAGC, the enrichment ratio was at most 0.25.
Regarding YDLP, the enrichment ratio was at most 0.25.
In the case of IRNP, the enrichment ratio is at most 0.25.
Then DPYV, with 2.59; and EAKL, with at most 0.25; and YSMM, with 14.3.
Take SCMM: the enrichment ratio came to 14.4.
Consider YEGM, for which the enrichment ratio is at most 0.25.
Take YSWM: the enrichment ratio is at most 0.25.
Then VTTS, with at most 0.25; and VTTM, with 16.4; and SLMM, with 5.51.
With NRMM, the enrichment ratio is at most 0.25.
For VTGM, the enrichment ratio is at most 0.25.
With KCMM, the enrichment ratio is at most 0.25.
YERM: the enrichment ratio is at most 0.25.
With YEMM, the enrichment ratio worked out at 16.1.
As to RADI, the enrichment ratio is at most 0.25.
Consider MQSS, for which the enrichment ratio was at most 0.25.
Regarding NLSW, the enrichment ratio was at most 0.25.
Then FRTV, with at most 0.25; and NQTP, with at most 0.25; and GFHH, with at most 0.25.
Regarding SQRD, the enrichment ratio is at most 0.25.
Turning to VHHE, the enrichment ratio was at most 0.25.
Then VTMM, with 12.1.
For the variant TCMM, the enrichment ratio came out at 11.8.
Turning to VYMM, the enrichment ratio was at most 0.25.
For TYMM, the enrichment ratio is 2.16.
Turning to GTMM, the enrichment ratio stood at 5.34.
YEMS: the enrichment ratio came out at 14.7.
Turning to GQMM, the enrichment ratio worked out at 11.4.
Turning to VTPM, the enrichment ratio was at most 0.25.
As to GYMM, the enrichment ratio is 0.253.
Then VCMM, with 2.29.
As to YEMW, the enrichment ratio was at most 0.25.
As for YEMV, the enrichment ratio came to 2.64.
Turning to ILAT, the enrichment ratio was 0.361.
With HVDN, the enrichment ratio is at most 0.25.
In the case of TLEY, the enrichment ratio is at most 0.25.
As for KMTV, the enrichment ratio is at most 0.25.
As for FPHD, the enrichment ratio was at most 0.25.
On to WHGQ, for which the enrichment ratio is at most 0.25.
As for MDMM, the enrichment ratio was at most 0.25.
In the case of NSMM, the enrichment ratio worked out at 1.7.
On to TSMM, for which the enrichment ratio is 21.5.
For FCMM, the enrichment ratio is 8.52.
As for QGMM, the enrichment ratio was found to be 31.6.
For SKMG, the enrichment ratio turned out to be 3.1.
In the case of MCMM, the enrichment ratio amounted to 11.9.
For the variant KSMM, the enrichment ratio was at most 0.25.
Turning to FFMM, the enrichment ratio was at most 0.25.
Regarding SKMM, the enrichment ratio was 24.1.
Turning to QTMM, the enrichment ratio was at most 0.25.
Then QLQK, with at most 0.25; and TKIP, with at most 0.25; and ELAY, with at most 0.25.
In the case of NETK it was at most 0.25; in that of MVNN, at most 0.25.
For the variant RGIV, the enrichment ratio is at most 0.25.
Consider SFSE, for which the enrichment ratio was at most 0.25.
For ETYT, the enrichment ratio is at most 0.25.
On to MTEV, for which the enrichment ratio is at most 0.25.
For VHMG, the enrichment ratio was at most 0.25.
Turning to LSWM, the enrichment ratio came out at 2.98.
On to NNRM, for which the enrichment ratio is at most 0.25.
In the case of LWMM it was at most 0.25.
For the variant FGMM, the enrichment ratio is 18.1.
In the case of FGWM it was at most 0.25.
Turning to LSMM, the enrichment ratio turned out to be 12.4.
As to FGGM, the enrichment ratio is at most 0.25.
For NNMM, the enrichment ratio worked out at 17.4.
As to LNMM, the enrichment ratio is 1.77.
Then DRPI, with at most 0.25; and ETGL, with at most 0.25; and YNMN, with at most 0.25.
Regarding ICFY, the enrichment ratio was at most 0.25.
With DNHD, the enrichment ratio is at most 0.25.
For the variant PFKT, the enrichment ratio was at most 0.25.
QPNP: the enrichment ratio was at most 0.25.
